Screens (PubChem)
GDH-TPI counter – inhibits GDH-TPI coupling enzymes, artifact for Mtb FBA screen; GDH-TPI coupled enzyme counterscreen, NADH absorbance; inhibition, % at 4.8 µM; hit rate 1.2% among 360,000; AID 588335; in the data active = inhibition above about 30%
Mtb FBA inh – inhibits M. tuberculosis FBA enzyme | purified M. tuberculosis FBA, fluorescence read-out | inhibition, % at 1 µM | hit rate 2.3% among 360,000; in the data active = inhibition above about 27%
Target sequence (P9WQA3 whole entry, looked up): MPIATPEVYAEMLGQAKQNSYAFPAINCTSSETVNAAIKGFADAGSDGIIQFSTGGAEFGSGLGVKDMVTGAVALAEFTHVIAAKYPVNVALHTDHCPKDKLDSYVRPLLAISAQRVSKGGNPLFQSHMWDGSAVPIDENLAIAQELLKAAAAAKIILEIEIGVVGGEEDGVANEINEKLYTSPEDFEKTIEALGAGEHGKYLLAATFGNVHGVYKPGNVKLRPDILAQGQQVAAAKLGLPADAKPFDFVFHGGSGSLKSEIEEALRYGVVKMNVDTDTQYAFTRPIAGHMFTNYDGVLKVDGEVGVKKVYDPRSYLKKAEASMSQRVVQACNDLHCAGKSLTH
BoNT F protease – inhibitors of Botulinum neurotoxin F light chain protease; hit rate 0.22% among 360,000; Multiplex microsphere protease cleavage assay, flow cytometry; inhibition, % at 10 µM; AID 588497; in the data active = inhibition above about 35%, passing the limit was not always enough; inconclusive = no clear call, values can overlap the other calls
BoNT-A LC inh2 – BoNT A light chain protease inhibition; hit rate 0.17% among 360,000; inhibition, % at 10 µM; AID 588499; multiplex microsphere protease substrate cleavage, flow cytometry
Anthrax LF inh2 – blocks Bacillus anthracis lethal factor protease | hit rate 0.12% among 360,000 | AID 588501 | multiplex microsphere protease cleavage assay, LF | P15917 | inhibition, % at 10 µM
Autofluor counter – flagged as autofluorescent in microsphere protease counterscreen; compound autofluorescence counterscreen, microsphere flow cytometry; stronger effect = higher value; fluorescence intensity (concentration not given with the values); hit rate 3.1% among 360,000; AID 624483; in the data active = fluorescence intensity above about 16000; inconclusive = no clear call, values can overlap the other calls
Numbers stand for hits; n = inactive; u = inconclusive; x = no result shown; + = active, no number. A selection: hits, their analogues and other compounds. The true share with any hit is near 6.6%. Cut-off read from the data, not from the text of the source, unless noted: active = inhibition above about 30%; inconclusive = no clear call, values can overlap the other calls; inactive = below that.

SMILES | GDH-TPI counter | Mtb FBA inh | BoNT F protease | BoNT-A LC inh2 | Anthrax LF inh2 | Autofluor counter
Cc1cc(F)ccc1-c1cc(C(=O)Nc2ccccc2)[nH]n1 | n | n | n | n | n | n
Cc1ccc(S(=O)(=O)N2CCCCC2)cc1C(=O)NCCC1=CCCCC1 | n | n | u | n | n | n
COC(=O)Cc1c(C)c2ccc(OCC(=O)N(C)C3CCS(=O)(=O)C3)cc2oc1=O (stereo not drawn) | n | 114.4 | n | n | n | n
O=C(NC1CC1)c1cc2c(s1)-c1ccccc1OC2 | n | + | n | n | n | n
CC1(C)Cc2ccccc2-c2nnc(SCC(=O)N3CCc4ccccc43)n21 | n | n | n | n | n | 24428
CCOC(=O)C1=C(C)NC2=C(C(=O)CC(C)(C)C2)C1c1ccc(N(C)C)cc1 (stereo not drawn) | n | n | n | n | n | 24751
CCOC(=O)N1CCN(c2cc3nccnc3cc2F)CC1 | n | n | n | u | n | 22764
Cc1ccc(C(=O)CC(=O)c2ccccc2)cc1 | n | n | n | n | n | n
O=C(Nc1c(F)cc(F)cc1Br)c1cccnc1 | n | n | n | n | n | 23919
O=C(Nc1ccccc1C(F)(F)F)c1cc(-c2ccccc2O)on1 | n | n | n | n | n | n
CCN(CC)C(=O)c1cnn(-c2ccccc2)c1NC(=O)c1ccccc1F | n | n | n | n | n | 20443
CN(C(=O)NC(=O)C1=C(N2CCOCC2)/C(=C/c2ccccc2)CC1)S(C)(=O)=O | n | 114 | n | n | n | n
CN(c1ccccc1)c1ccc(/C=N/NC(=O)CC#N)cc1 | 31 | n | n | n | n | n
O=C(COC(=O)C1CCC(=O)N1)Nc1ccccc1Br (stereo not drawn) | 31.6 | n | n | n | n | n
COc1cccc(NC(=O)COc2cccc(-n3cnnn3)c2)c1 | n | n | n | n | n | n
O=C(N/N=C/c1ccc(-c2cccc(C(F)(F)F)c2)o1)c1cccc(F)c1 | 44.0 | n | n | n | n | n
CCCn1c2c(c(O)c(C(=O)Nc3ncccc3C)c1=O)CCCC2 | n | n | n | n | n | 22788
O=C(NCc1ccccn1)c1cc2c(ccc3ccccc32)oc1=O | n | 172.4 | n | n | n | n
CCN1C(=O)C(=O)N(CC(=O)N2CCC(C)Sc3ccccc32)C1=O (stereo not drawn) | n | n | n | n | n | n
FC(F)(F)c1nnc2sc(-c3ccccn3)nn12 | n | n | n | n | n | n
Cc1cccc(CN2CCCC(C(=O)N3CCCCC3)C2)c1 (stereo not drawn) | n | n | n | n | n | n
CC1S/C(=N/N=C/c2ccco2)NC1=O (stereo not drawn) | 38.8 | n | n | n | n | n
N#CC(C#N)=C1C=CC=CN1/C(=C\c1ccco1)C(=O)c1ccccc1 | 33.8 | n | n | n | n | n
CC1(C(=O)NC(=S)N(CCC#N)c2ccccc2)CC1(Cl)Cl (stereo not drawn) | n | n | n | n | n | 21445
CCOC(=O)N1CCN(C(=O)c2ccc3c(=O)n(Cc4ccccc4)c(=S)[nH]c3c2)CC1 | n | n | n | n | n | n
SMILES | GDH-TPI counter | Mtb FBA inh | BoNT F protease | BoNT-A LC inh2 | Anthrax LF inh2 | Autofluor counter
Cc1ccc(Cl)c(OCCCCN(C)Cc2ccccc2)c1 | n | n | n | u | n | 22668
CC(O)CNc1nc(NCc2ccccc2)c2cnn(C)c2n1 (stereo not drawn) | n | n | n | n | n | n
CCOC(=O)c1sc(NC(=O)CN2C(=O)C3CC=CCC3C2=O)nc1C (stereo not drawn) | n | n | n | n | n | n
O=C(O)c1cc2ccc3ccccc3c2oc1=O | n | 196.2 | n | n | n | n
C/C(=C\c1ccc(N(C)C)cc1)[N+](=O)[O-] | n | n | n | n | n | 22567
CC(C)c1nnc(NC(=O)CCC2CCCCC2)s1 | n | n | u | n | n | n
CSc1nnc(-c2cc3c(s2)-c2ccccc2CC3)o1 | n | + | n | n | n | n
Cc1ccc(NC(=O)Cn2c(=O)oc3ccccc32)c(C)c1 | n | n | x | x | x | x
COc1ccc2nc(C)cc(SCC(=O)O)c2c1 | n | n | n | n | n | n
CC(C)Cn1nc(NC(=O)C(C)(C)C)c2cc3ccccc3nc21 | n | n | n | n | n | n
COC(=O)[C@@H](NC(=O)NCCC1=CCCCC1)C(C)C | n | n | u | u | n | n
CN(Cc1nc(-c2ccncc2)no1)S(=O)(=O)c1ccc(Cl)cc1 | n | n | n | n | n | 21129
COc1ccc(COC(=O)C2CCN(C(=O)c3ccc(Cl)cc3)CC2)cc1F | n | n | n | n | n | n
O=C(CSC(=S)N1CCCC1)N/N=C/c1c(O)[nH]c(=S)[nH]c1=O | 46 | n | n | n | n | n
COc1ccc(C(C(=O)NC(C)(C)C)N(Cc2cccnc2)C(=O)CCC(=O)Nc2cc(C)on2)cc1 (stereo not drawn) | n | n | n | n | n | n
Cn1nnnc1SCc1ccccc1F | n | n | n | n | n | 22071
COc1ccc(S(=O)(=O)N2CCOCC2)cc1C(=O)NCC(c1ccco1)N1CCCC1 (stereo not drawn) | n | n | n | n | n | n
COCCn1c(CN2CCN(C(=O)c3ccco3)CC2)nc2c1c(=O)n(C)c(=O)n2C | n | n | n | n | n | n
NC(=S)NNC(=O)c1ccccc1 | n | n | n | n | n | 24370
N#C/C(=C1/CCCCCN1)c1nc2ccccc2[nH]1 | 39 | n | n | n | n | n
COc1cc(/C=C/C(=O)O)cc(S(=O)(=O)NC2CC2)c1OC | n | n | n | n | n | n
O=C(c1ccc(S(=O)(=O)N2CCOCC2)cc1)N1CCN(c2cccc(Cl)c2)CC1 | n | n | n | n | n | 24247
Fc1ccc(Oc2ncccn2)c(F)c1 | n | n | n | n | n | n
CN1CCC(OC(=O)c2cccc(Br)c2)CC1 | n | n | n | n | n | 21018
CCCCOC(=O)c1ccccc1C(=O)OCCCC | n | n | n | n | n | n
SMILES | GDH-TPI counter | Mtb FBA inh | BoNT F protease | BoNT-A LC inh2 | Anthrax LF inh2 | Autofluor counter
CCn1cc(S(=O)(=O)N2CCN(c3ccc(Cl)cc3)CC2)cn1 | n | n | n | n | n | n
O=C(Oc1cc2oc(=O)c3c(c2cc1Cl)CCCC3)c1ccco1 | n | + | n | n | n | n
Cc1cc(C)cc(N(C(C)C(=O)NCCC2=CCCCC2)S(C)(=O)=O)c1 (stereo not drawn) | n | n | n | n | n | 23149
CCOc1cc(CN2CCSCC2)ccc1O | n | n | n | n | n | 16487
CC(=O)Nc1cc(-c2nn(C)c(=O)c3ccccc23)ccc1N1CCCCC1 | n | n | n | n | n | 16582
c1ccc(Cc2nnc3sc(-c4cccs4)nn23)cc1 | n | n | n | n | n | n
Cc1noc(C)c1CSCC(=O)Nc1cc(Cl)ccc1N1CCCCC1 | n | n | n | n | n | n
CCc1nc2ccc(C(=O)Nc3cc(-c4ccccc4)ccc3OC)cn2c1N(C)C(=O)c1cccc(OC)c1 | n | n | n | n | n | n
COC(=O)C1=C(O)CSC1=Nc1cccc(C(F)(F)F)c1 | n | n | n | n | n | 17678
CN1CCN(S(=O)(=O)c2cccc(C(=O)Nc3nc(-c4ccccc4)cs3)c2)CC1 | n | n | n | n | n | 23294
